Compounds without any hit were thinned out: in the full panel of roughly 83,000, 20% have a hit.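 Results are percent growth after 48 hours of single-concentration exposure. 100 means growth as in untreated cells, lower positive values show inhibition; negative values down to -100 show cell death.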 Values without a mark were called inactive. Calls of active or inactive are those of the source. The calls were made as follows: active = growth percent below 10; inactive = the rest.
Tests used:
Assay in all cases: NCI-60 one-dose screen, 48 h (100 = growth as untreated, 0 = no growth, -100 = all killed)
Details in all cases: 10 µM unless noted
[1] = tested on: HT29 colon
[2] = tested on: SNB-75 CNS
[3] = tested on: SNB-19 CNS
[4] = tested on: U251 CNS
[5] = tested on: PC-3 prostate
[6] = tested on: SK-MEL-5 melanoma
[7] = tested on: UACC-62 melanoma
[8] = tested on: SK-MEL-28 melanoma
[9] = tested on: SK-MEL-2 melanoma
[10] = tested on: EKVX NSCLC
[11] = tested on: SN12C renal
[12] = tested on: UO-31 renal
[13] = tested on: ACHN renal
[14] = tested on: CAKI-1 renal
[15] = tested on: A498 renal
[16] = tested on: CCRF-CEM leukemia
[17] = tested on: MOLT-4 leukemia
[18] = tested on: SR leukemia
[19] = tested on: LOX IMVI melanoma
[20] = tested on: TK-10 renal

| Structure (SMILES) | growth [1] | growth [2] | growth [3] | growth [4] | growth [5] | growth [6] | growth [7] | growth [8] | growth [9] | growth [10] | growth [11] | growth [12] | growth [13] | growth [14] | growth [15] | growth [16] | growth [17] | growth [18] | growth [19] | growth [20] |
| --- | --- | --- | --- | --- | --- | --- | --- | --- | --- | --- | --- | --- | --- | --- | --- | --- | --- | --- | --- | --- |
| CCC/C=C/C=C/C(=O)N[C@@H](Cc1cc(F)cc(F)c1)C(=O)N[C@@H]1C(=O)N2CCC[C@H]2C(=O)N2CCCC[C@H]2C(=O)N[C@@H](C)C(=O)N2C[C@H](C)C[C@H]2C(=O)O[C@H]1C | 9.05% (active) | 28.5% | 25.8% | 26.8% | 14.5% | 10.5% | 13.6% | 29% | -12.9% (active) | 32.1% | 20.3% | 29.7% | 23.1% | 11.5% | 3.26% (active) | 28.9% | 34.7% | 27.1% | – | – |
| O=C1c2c(c3c4cc(Br)ccc4[nH]c3c3ccc4ccccc4c23)C(=O)N1CCO | 89.9% | 128% | 85.6% | 74.3% | 83.3% | – | 72.6% | 99.8% | 110% | 100% | 89.5% | 78% | 73.7% | 69.6% | 90.6% | 64.6% | 70.5% | -6.75% (active) | 66.4% | – |
| CC(C)(C)Nc1nc2c(OCCc3ccccc3)cccn2c1-c1ccc(O)cc1 | 14.8% | 124% | 68.3% | 53.1% | 28.8% | – | 70.4% | 66% | 85.1% | 38.9% | 64.3% | 57.3% | – | 80.1% | 103% | 38.5% | 22.7% | 32.5% | 34.9% | 113% |
| CS(=O)(=O)c1ccc(-c2nc3ccccn3c2/C=N/Nc2nc(-c3ccc(Br)cc3)cs2)cc1 | 114% | 114% | 103% | 107% | 100% | – | 102% | 103% | 113% | – | 103% | 84.8% | 103% | 96.9% | 78% | 90.8% | 94% | 95.1% | 112% | – |
| CN(C)CCCNc1c2ccccc2nc2c1oc1ccc(Cl)cc12 | -34% (active) | 37.5% | 43.3% | 33.4% | 47.2% | 47.9% | 52.1% | 43.8% | 70.8% | – | 26.6% | 39.5% | 17.5% | 21.4% | 7.63% (active) | 24.1% | 3.74% (active) | -30.8% (active) | – | – |
| CCCC(=O)NC(c1ccc2c(c1)OC(F)(F)O2)c1cc(C)c2cccnc2c1O (stereo not drawn) | 32.3% | 40.4% | 22.5% | 14.8% | 36.6% | -31.2% (active) | -16.7% (active) | 17.1% | – | 23.1% | 19.4% | 6.46% (active) | 6.71% (active) | 12.8% | 6.01% (active) | 9.16% (active) | 15.3% | 13% | – | 54.8% |
| Cc1nc(-c2cc3ccccc3oc2=O)ccc1C(=O)/C=C/c1ccc(Cl)c(Cl)c1 | 114% | 95.2% | 98.5% | 99.4% | 101% | – | 100% | 106% | – | 92.1% | 99.8% | 89.4% | 93.1% | 95.7% | 93.8% | 104% | 102% | 94.9% | 86.9% | 117% |
| COC(=O)C(C)NS(=O)(=O)/N=C1\NC(=O)NC1=C(Cl)Cl (stereo not drawn) | 115% | 98.8% | 100% | 106% | 92.9% | 99.1% | 91.9% | 99.4% | – | 104% | 98.7% | 81.7% | 98.2% | 99% | – | 95.9% | 100% | 93.2% | – | – |
| COC(=O)c1ccc(NC(=S)N2CCc3ccc([N+](=O)[O-])cc3C2)cc1O | 109% | 112% | 97.6% | 111% | 98.7% | 100% | 99.2% | 106% | – | 99.2% | 99.8% | 85.5% | 95.4% | 92.7% | – | 94.9% | 91.7% | 95.5% | – | 137% |
| [Cl][Ru].c1ccc(-c2cc(-c3ccccn3)nc(-c3ccccn3)c2)cc1.c1ccc(-c2ccnc3c2ccc2c(-c4ccccc4)ccnc23)cc1 | -47.6% (active) | -20% (active) | 12.2% | -54.8% (active) | -7.82% (active) | – | -68% (active) | -73.5% (active) | -91.6% (active) | 25.9% | -22.5% (active) | 63.9% | – | -6.38% (active) | -20.2% (active) | 0.187% (active) | -16.8% (active) | -40.3% (active) | -71.4% (active) | – |
| Cc1cc2nc3c4cc(Cl)ccc4n(CC(=S)NCCN(C)C)c3nc2cc1C | -32% (active) | -19.1% (active) | 4.89% (active) | -54.8% (active) | -30.1% (active) | -10.3% (active) | -67.1% (active) | -91.3% (active) | – | 4.02% (active) | 40.9% | -68.1% (active) | -96.4% (active) | -92.3% (active) | – | -49.3% (active) | -60.3% (active) | -43.8% (active) | – | 55.6% |
| NS(=O)(=O)c1ccc(Nc2nc(Nc3ccccc3)nc(-n3nc(-c4ccccc4)cc3-c3ccccc3)n2)cc1 | 4.52% (active) | 56.4% | 50.1% | 33.3% | 26.7% | 39.2% | 54.8% | 54.6% | – | 40.3% | 41.2% | 29.1% | 15.3% | 21% | – | 10.7% | 4.14% (active) | 0.684% (active) | – | 108% |
| c1ccc2c(NCCCN3CCOCC3)c3oc4ccccc4c3nc2c1 | -48.2% (active) | -4.26% (active) | 5.03% (active) | -2.33% (active) | 7.6% (active) | -90.4% (active) | -52.1% (active) | -46.9% (active) | – | -19.6% (active) | 3.3% (active) | -79.6% (active) | – | -27% (active) | -86.9% (active) | 12% | -4.43% (active) | -12.1% (active) | – | – |
| N#Cc1ccc(/C=N/NC(=O)c2[nH]c3ccc(Br)cc3c2-c2ccccc2)s1 | 5.64% (active) | 49.7% | 29.4% | 16.5% | 25% | -40.9% (active) | 23.4% | 58.4% | 30.4% | – | 42.1% | 36% | – | 18.3% | – | 9.74% (active) | 4.12% (active) | 7.7% (active) | – | 102% |
| COc1cc2nc(-c3ccc(C)cc3)cc(OCCCNCC3CCCO3)c2cc1OC (stereo not drawn) | 21.3% | 80.7% | 92.1% | 66.7% | 66.3% | – | 96.6% | 68.1% | 112% | 73.4% | 57.3% | 72% | 65.7% | 24.6% | 46.9% | 73.4% | 71.9% | 41.1% | -32.2% (active) | – |
| CO/N=C1\CCc2c(sc(NC(=O)c3cccc(C(F)(F)F)c3)c2C(N)=O)C1 | 51.2% | -58.4% (active) | 27.7% | 3.28% (active) | 64.8% | – | 76.8% | 60.3% | 63.9% | 30.7% | 15.6% | -16.4% (active) | -23.7% (active) | 11.3% | -43.3% (active) | 67.9% | 84.1% | 37.1% | – | -17.1% (active) |
| Clc1ccc2c(NCCCN3CCOCC3)c3oc4ccc(Cl)cc4c3nc2c1 | 33.5% | 79.6% | 69.6% | 44.1% | 60.8% | 74.2% | 98.7% | 80.4% | – | 65.3% | 40% | 32.2% | 12.1% | 21.6% | 49.7% | 48.9% | 15.4% | 1.24% (active) | – | – |

From PubChem BioAssay (NCI)
